From PubChem BioAssay AID623989 (Broad Institute, 2012) come the findings set out here.

Results with a measured potency or affinity are listed apart. Records with an inconclusive call do not appear. Calls of active or inactive are those of the source.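 Rule for the calls: active = curve fit gives half-maximal inhibition potency at or below twice the top tested dose in every run; inconclusive = runs disagree, flat partial inhibition, or poor curve fit; inactive = inactive in every run, flat, reversed or weak.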

The target in this assay is Glycogen synthase kinase-3 beta (Homo sapiens) (UniProt P49841). The assay is described as follows: inhibition of human GSK3B activity – biochemical, microfluidics, dry powder samples, set 2, dose response (AID 623989).
Chain of Glycogen synthase kinase-3 beta (Homo sapiens) (P49841 whole entry, looked up): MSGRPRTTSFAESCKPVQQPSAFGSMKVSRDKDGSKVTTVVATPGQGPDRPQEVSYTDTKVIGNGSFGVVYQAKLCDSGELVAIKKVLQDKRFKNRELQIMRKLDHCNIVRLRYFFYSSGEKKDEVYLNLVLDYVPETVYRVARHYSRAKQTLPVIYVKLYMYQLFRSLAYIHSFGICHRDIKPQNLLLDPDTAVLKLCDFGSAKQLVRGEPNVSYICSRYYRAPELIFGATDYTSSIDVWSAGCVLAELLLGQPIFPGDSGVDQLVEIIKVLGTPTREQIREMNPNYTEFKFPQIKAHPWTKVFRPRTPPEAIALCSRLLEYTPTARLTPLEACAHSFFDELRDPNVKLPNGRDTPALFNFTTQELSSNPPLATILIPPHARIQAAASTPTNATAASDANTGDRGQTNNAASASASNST

For the compound `COc1cc(C(=O)N2CCN(c3ccccn3)CC2)cc(OC)c1OC`, the outcome was inactive.
